# Results from PubChem BioAssay.
# Values joined by “and” are separate entries in the source; they are usually repeats but may differ in a detail not shown here. Identical values can stand only once. Results filed as inconclusive are left out. Active and inactive are the calls of the source.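 Rule for the calls, unless noted: active = compounds whose cell count with miR-34 switched on is under 0.7 times the count with it off; inactive = the rest.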
# What was measured:
# [1] = Wnt pathway potentiators raising nuclear beta-catenin – imaging, WNT3A-conditioned medium, mouse C2C12, NPC library, primary screen (AID 1117326; in the data active = nuclear beta-catenin stimulation mostly above about 4.2%, no sharp cut-off; inactive = mostly below about 10%; note: reference of the scale not given here); conditions: stronger effect = higher value
# [2] = stimulators of insulin release from INS-1E, primary screen, cell-based, 5 mM glucose, NPC library (AID 1117329;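 active = compound raises insulin release from rat beta cells at 5 mM glucose, no numeric limit stated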; note: reference of the scale not given here); conditions: rat INS-1E insulin secretion, at 10 µM, stronger effect = higher value
# [3] = growth inhibition of GSK3B-pretreated HCT116 cells – cell-based, CellTiter-Glo, 0.2 to 20 µM (AID 1117336;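 active = compounds lowering colon cancer cell viability after pretreatment blocking the GSK3B kinase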); conditions: HCT116 viability after GSK3B inhibitor, at 20 µM, stronger effect = higher value
# [4] = inhibition of endothelial tube formation, primary screen, imaging, VEGF stimulated, CD31 staining, tube area, NPC library (AID 1117340;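 active = compound that reduces growth-factor-driven endothelial tube area in a mixed cell culture, no cutoff stated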); conditions: VEGF-stimulated ADSC/ECFC co-culture, at 10 µM, stronger effect = higher value
# [5] = GLP1 release stimulators, primary, NCI-H716, NPC library (AID 1117341;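 active = compound raises GLP1 secretion from the human gut endocrine cells, with no numeric limit stated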; note: reference of the scale not given here); conditions: NCI-H716 cells, at 10 µM, stronger effect = higher value
# [6] = HCT116 colon cancer cell growth inhibition, primary screen, CellTiter-Glo luminescence, NPC library (AID 1117342;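 active = compounds that lower survival of HCT116 colon cancer cells in the luminescence readout, no numeric limit stated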); conditions: at 20 µM (top of the series)
# [7] = reduced SW480 viability measured with CellTiter-Glo, NPC library, primary (AID 1117343;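 active = compounds that lower viability of the colon cancer cells in the luminescence readout, with no numeric limit stated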); conditions: CellTiter-Glo luminescence; at 20 µM (top of the series) unless noted
# [8] = NPC library primary testing for decreased DLD-1 cell viability via CellTiter-Glo (AID 1117346;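 active = compounds that lower survival of DLD-1 colon cancer cells in the luminescence readout, no cutoff given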); conditions: DLD-1 viability, CellTiter-Glo luminescence; at 20 µM (top of the series)
# [9] = system: Aerobactin synthetase IucA (Klebsiella pneumoniae); assay: inhibition of K. pneumoniae IucA enzyme – biochemical, Tocris library, absorbance (AID 1345561; call rule not given here;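 note: 100% = enzyme without compound and 0% = no enzyme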); conditions: purified IucA enzyme assay, absorbance (OD) read-out; stronger effect = lower value;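 tested at 8 µM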
# [10] = viability loss with induced miR-34 in A549 – imaging, A549 dox-inducible miR-34, nuclei and caspase counts, primary screen (AID 1347080); conditions: A549 miR-34 inducible, Hoechst nuclei count, 48 h
# [11] = galactose survival enhancers in mitochondrial complex I cybrids – cell-based, galactose medium, ATP luminescence, primary screen (AID 1645843;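 active = z-score of at least 1.8 in each of two replicates, scored against plate mean and spread of sample wells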;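 note: positive z means more ATP and so rescue of galactose-driven cybrid death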); conditions: complex I mutant cybrid cells, 72 h, stronger effect = higher value
# [12] = P. berghei load reduction in hepatocytes – cell-based, HepG2, luciferase luminescence, HepG2 viability, primary screen (AID 624349; in the data active = parasite load remaining mostly below about 12%, no sharp cut-off; inactive = mostly above about 10%;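 note: 100% = mean of DMSO negative control wells on the same plate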); conditions: P. berghei liver stage in HepG2, luciferase luminescence, concentration not given here; parasite load remaining: stronger effect = lower value; viability: measured here: HepG2 viability without parasites
# [13] = MELAS cybrid and Rieske KO viability enhancers – cell-based, MELAS cybrids, Rieske KO mouse fibroblasts, CellTiter-Glo, primary screen (AID 1508586;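 active = mean z-score across replicates of 1.96 or higher in either the MELAS or the Rieske mutant cell line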;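 note: z relative to plate mean and SD of compound and empty wells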); conditions: low glucose
# [14] = target: NAD(+) hydrolase SARM1 (Homo sapiens) (UniProt Q6SZW1); assay: blocking NAD cleavage by SARM1 SAM-TIR – cell lysate, NAD-Glo luminescence (AID 1508614;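 active = compound whose remaining NAD level is above about 45 nM, limit read from the data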;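 note: higher remaining NAD means stronger inhibition of SARM1 NADase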); conditions: SAM-TIR HEK293T lysate NADase, at 1 µM, stronger effect = higher value
# NAD(+) hydrolase SARM1 (Homo sapiens), sequence (Q6SZW1 whole entry, looked up): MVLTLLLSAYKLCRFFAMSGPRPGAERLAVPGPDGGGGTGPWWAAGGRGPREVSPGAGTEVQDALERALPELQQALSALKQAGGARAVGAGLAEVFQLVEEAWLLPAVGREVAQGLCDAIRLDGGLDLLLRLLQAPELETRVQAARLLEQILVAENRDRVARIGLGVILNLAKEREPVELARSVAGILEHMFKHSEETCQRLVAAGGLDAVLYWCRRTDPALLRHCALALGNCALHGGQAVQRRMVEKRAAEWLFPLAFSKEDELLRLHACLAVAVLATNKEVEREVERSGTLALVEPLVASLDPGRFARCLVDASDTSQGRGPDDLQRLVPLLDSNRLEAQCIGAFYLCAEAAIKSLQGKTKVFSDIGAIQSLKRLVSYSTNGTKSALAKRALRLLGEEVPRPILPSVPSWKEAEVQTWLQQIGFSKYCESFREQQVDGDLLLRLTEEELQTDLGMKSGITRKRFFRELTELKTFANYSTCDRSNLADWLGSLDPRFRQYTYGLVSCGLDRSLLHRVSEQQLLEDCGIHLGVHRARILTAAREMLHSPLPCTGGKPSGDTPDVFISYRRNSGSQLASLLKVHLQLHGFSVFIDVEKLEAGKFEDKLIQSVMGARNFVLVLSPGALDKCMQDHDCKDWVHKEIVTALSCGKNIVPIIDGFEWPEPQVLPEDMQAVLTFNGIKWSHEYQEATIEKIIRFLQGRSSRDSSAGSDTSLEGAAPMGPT
# [15] = viability loss in pontine glioma line – cell-based, SU-DIPG-XVII, MIPE5.0, CellTiter-Glo, qHTS, dose response (AID 1347060; cut-off not given, nearly all actives have AC50 up to about 26 µM); conditions: CellTiter-Glo ATP luminescence
# [16] = viability loss in pontine glioma line – cell-based, SU-DIPG-XIII, MIPE4.0, CellTiter-Glo, qHTS, dose response (AID 1347061; cut-off not given, nearly all actives have AC50 up to about 37 µM;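 note: cells exposed to compound for 48 hours before readout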); conditions: CellTiter-Glo ATP luminescence
# [17] = growth inhibition of DIPG cells – cell-based, MIPE5.0 library, qHTS (AID 1347068; cut-off not given, nearly all actives have IC50 up to about 30 µM); conditions: SU-DIPG-XXV viability
# [18] = stronger effect = lower value, cell number ratio, induced over uninduced
# [19] = measured here: relative caspase fold change +Dox/-Dox
# [20] = measured here: total cells with miR-34 induction, stronger effect = lower value
# [21] = measured here: total cells without miR-34 induction
# [22] = MELAS cybrid survival, CellTiter-Glo 48 h, stronger effect = higher value
# [23] = Rieske KO mouse fibroblast survival, CellTiter-Glo 72 h
structure (smiles),measurement,setting,value
O=S1(=O)c2cccc3cccc(c23)N1CCCN1CCN(c2ccc(F)cc2)CC1,nuclear beta-catenin stimulation,[1]; at 10 µM,1.8% (inactive)
same,nuclear beta-catenin stimulation,"[1]; stimulation, at 2 µM",17.7%
same,insulin secretion stimulation,[2],3.4% (inactive)
same,viability decrease,[3],74.5% (active)
same,tube area decrease,[4],-3% (inactive)
same,GLP1 secretion stimulation,[5],0.3% (inactive)
same,inhibition of viability,[6],104% (active)
same,viability decrease (inhibition),[7],136% (active)
same,viability decrease (inhibition),[8],84.5% (active)
same,remaining activity,[9],92.7% (inactive)
same,fold change,[10]; [18],0.902 (inactive)
same,fold change,[10]; [19],1.69
same,cell count,[10]; [20],7340
same,cell count,[10]; [21],8140
same,z-score,[11],-0.675 (inactive)
CN=C(NC#N)Nc1ccc(C2=NNC(=O)CC2C)cc1 (centres undefined),parasite load remaining,[12],25% (inactive)
same,viability,[12],67%
same,nuclear beta-catenin stimulation,[1]; at 10 µM,-0.7% (inactive)
same,nuclear beta-catenin stimulation,"[1]; stimulation, at 2 µM",-0.1%
same,insulin secretion stimulation,[2],0.3% (inactive)
same,viability decrease,[3],-15.4% (inactive)
same,tube area decrease,[4],-8.1% (inactive)
same,GLP1 secretion stimulation,[5],-1.9% (inactive)
same,inhibition of viability,[6],-3.9% (inactive)
same,viability decrease (inhibition),[7],4.1% (inactive)
same,viability decrease (inhibition),[8],-10.5% (inactive)
same,remaining activity,[9],117% (inactive)
same,fold change,[10]; [18],0.976 (inactive) and 0.925 (inactive) and 0.857 (inactive)
same,fold change,[10]; [19],0.912 and 0.898 and 1.1
same,cell count,[10]; [20],6170 and 8930 and 9670
same,cell count,[10]; [21],6320 and 9660 and 11300
same,z-score,[13]; [22],0.199 (inactive)
same,z-score,[13]; [23],0.162
same,z-score,[11],0.095 (inactive) and 0.625 (inactive)
Cc1ccc(=O)n(-c2ccccc2)c1,nuclear beta-catenin stimulation,[1]; at 10 µM,2.8% (inactive)
same,nuclear beta-catenin stimulation,"[1]; stimulation, at 2 µM",0.6%
same,insulin secretion stimulation,[2],-1.2% (inactive)
same,viability decrease,[3],-0.3% (inactive)
same,tube area decrease,[4],13.3% (inactive)
same,GLP1 secretion stimulation,[5],-2% (inactive)
same,inhibition of viability,[6],-4.6% (inactive)
same,viability decrease (inhibition),[7],39.2% (inactive)
same,viability decrease (inhibition),[8],12.8% (inactive)
same,remaining activity,[9],120% (inactive)
same,fold change,[10]; [18],1.05 (inactive) and 0.91 (inactive) and 0.937 (inactive)
same,fold change,[10]; [19],1.33 and 1.82 and 0.797
same,cell count,[10]; [20],11000 and 8480 and 9430
same,cell count,[10]; [21],10500 and 9310 and 10100
same,z-score,[13]; [22],-0.113 (inactive)
same,z-score,[13]; [23],-0.414
same,z-score,[11],0.38 (inactive) and -0.08 (inactive)
CN1CCC[C@@H]1Cc1c[nH]c2ccc(CCS(=O)(=O)c3ccccc3)cc12,nuclear beta-catenin stimulation,[1]; at 10 µM,1.8% (inactive)
same,nuclear beta-catenin stimulation,"[1]; stimulation, at 2 µM",1%
same,insulin secretion stimulation,[2],3.3% (inactive)
same,viability decrease,[3],30.6% (inactive)
same,tube area decrease,[4],0.6% (inactive)
same,GLP1 secretion stimulation,[5],5.3% (inactive)
same,inhibition of viability,[6],36.8% (inactive)
same,viability decrease (inhibition),[7],19.5% (inactive)
same,viability decrease (inhibition),[8],-0.8% (inactive)
same,remaining activity,[9],117% (inactive)
same,fold change,[10]; [18],0.993 (inactive) and 0.947 (inactive)
same,fold change,[10]; [19],1.11 and 0.557
same,cell count,[10]; [20],9730 and 9170
same,cell count,[10]; [21],9790 and 9680
same,remaining NAD,[14],10 nM (inactive)
same,z-score,[11],-0.6 (inactive) and -0.525 (inactive)
C1COC(NC(C2CC2)C2CC2)=N1,parasite load remaining,[12],46.7% (inactive)
same,viability,[12],103%
same,nuclear beta-catenin stimulation,[1]; at 10 µM,0.2% (inactive)
same,nuclear beta-catenin stimulation,"[1]; stimulation, at 2 µM",-0.7%
same,insulin secretion stimulation,[2],1.6% (inactive)
same,viability decrease,[3],-1.8% (inactive)
same,tube area decrease,[4],-7.6% (inactive)
same,GLP1 secretion stimulation,[5],1.5% (inactive)
same,inhibition of viability,[6],5.7% (inactive)
same,viability decrease (inhibition),[7],-4% (inactive)
same,viability decrease (inhibition),[8],7.9% (inactive)
same,remaining activity,[9],98.2% (inactive)
same,outcome,[15],inactive
same,outcome,[16],inactive
same,outcome,[17],inactive
same,fold change,[10]; [18],0.947 (inactive) and 0.935 (inactive) and 0.925 (inactive)
same,fold change,[10]; [19],1.18 and 0.627 and 1.06
same,cell count,[10]; [20],9720 and 9420 and 10200
same,cell count,[10]; [21],10300 and 10100 and 11000
same,z-score,[13]; [22],0.462 (inactive)
same,z-score,[13]; [23],0.9
same,z-score,[11],0.365 (inactive) and -0.285 (inactive) and 0.8 (inactive)
c1cc(CN2CCCCC2)cc(OCCCNc2nc3ccccc3s2)c1,nuclear beta-catenin stimulation,[1]; at 10 µM,3.6% (inactive)
same,nuclear beta-catenin stimulation,"[1]; stimulation, at 2 µM",0.7%
same,insulin secretion stimulation,[2],32.8% (active)
same,viability decrease,[3],29.5% (inactive)
same,tube area decrease,[4],22.6% (inactive)
same,GLP1 secretion stimulation,[5],0.5% (inactive)
same,inhibition of viability,[6],53.3% (active)
same,viability decrease (inhibition),[7],-462% (inactive)
same,viability decrease (inhibition),[8],58.6% (active)
same,remaining activity,[9],120% (inactive)
same,fold change,[10]; [18],1.11 (inactive) and 0.901 (inactive)
same,fold change,[10]; [19],0.913 and 0.9
same,cell count,[10]; [20],7430 and 7110
same,cell count,[10]; [21],6660 and 7890
same,z-score,[11],-1.34 (inactive) and -0.8 (inactive)
C[N+](C)(C)CC[N+]1(C)Cc2c(Cl)c(Cl)c(Cl)c(Cl)c2C1,nuclear beta-catenin stimulation,[1]; at 10 µM,4.4% (inactive)
same,nuclear beta-catenin stimulation,"[1]; stimulation, at 2 µM",2.6%
same,insulin secretion stimulation,[2],-0.5% (inactive)
same,viability decrease,[3],-1% (inactive)
same,tube area decrease,[4],7.3% (inactive)
same,GLP1 secretion stimulation,[5],2.6% (inactive)
same,inhibition of viability,[6],-4.53% (inactive)
same,viability decrease (inhibition),[7],2.9% (inactive)
same,viability decrease (inhibition),[8],-10.2% (inactive)
same,remaining activity,[9],115% (inactive)
same,fold change,[10]; [18],0.88 (inactive)
same,fold change,[10]; [19],1.79
same,cell count,[10]; [20],9090
same,cell count,[10]; [21],10300
same,z-score,[11],0.045 (inactive)
FC(F)(F)c1ccccc1-n1ccnc1,nuclear beta-catenin stimulation,[1]; at 10 µM,1.3% (inactive)
same,nuclear beta-catenin stimulation,"[1]; stimulation, at 2 µM",-0.4%
same,insulin secretion stimulation,[2],1.7% (inactive)
same,viability decrease,[3],2% (inactive)
same,tube area decrease,[4],-7.9% (inactive)
same,GLP1 secretion stimulation,[5],-1.9% (inactive)
same,inhibition of viability,[6],2.03% (inactive)
same,viability decrease (inhibition),[7],-83.5% (inactive)
same,viability decrease (inhibition),[8],4.5% (inactive)
same,remaining activity,[9],102% (inactive)
same,fold change,[10]; [18],0.976 (inactive) and 0.948 (inactive) and 0.969 (inactive)
same,fold change,[10]; [19],1.92 and 1.05 and 0.962
same,cell count,[10]; [20],9410 and 5980 and 9120
same,cell count,[10]; [21],9640 and 6310 and 9410
same,z-score,[11],0.425 (inactive) and 1.96 (inactive)
NC(=O)n1c(O)c(C(=O)c2cccs2)c2cc(Cl)ccc21,nuclear beta-catenin stimulation,[1]; at 10 µM,-0.2% (inactive)
same,nuclear beta-catenin stimulation,"[1]; stimulation, at 2 µM",-0.7%
same,insulin secretion stimulation,[2],0.2% (inactive)
same,viability decrease,[3],106% (active)
same,tube area decrease,[4],58.6% (active)
same,GLP1 secretion stimulation,[5],-0.5% (inactive)
same,inhibition of viability,[6],102% (active)
same,viability decrease (inhibition),[7],128% (active)
same,viability decrease (inhibition),[8],97.5% (active)
same,remaining activity,[9],121% (inactive)
same,fold change,[10]; [18],0.969 (inactive)
same,fold change,[10]; [19],1.95
same,cell count,[10]; [20],7020
same,cell count,[10]; [21],7250
same,z-score,[11],-0.475 (inactive)
